From PubChem BioAssay come the findings set out here.

Values without a mark were called inactive. For some assays here: Potency and affinity values are given separately. Activity calls are given as the source filed them. Unless noted, the rule behind the calls is not given here.

Experiment [1] in a line: antimalarial activity against Dd2 strain (AID 2302;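 active = growth inhibition above 50% at the single 2 µM test dose, taken to imply half-maximal potency below 2 µM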;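 note: 0% = DMSO untreated growth and 100% = chloroquine plus artemisinin killed control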). The note with it: P. falciparum Dd2 in RBCs, LDH growth readout, 72 h; at 2 µM; stronger effect = higher value.
The nature of experiment [2]: human hepatoma cell viability loss – ATP luminescence, cytotoxicity control for P. falciparum antimalarial project, primary screen (AID 2303;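 active = inhibition above 50%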;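 note: 0% = DMSO wells and 100% = digitonin-killed cells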). The note with it: HepG2 viability, 24-48 h, at 10 µM, stronger effect = higher value.
The target in experiment [3] is L-lactate dehydrogenase (Plasmodium falciparum (isolate CDC / Honduras)) (UniProt Q27743). In words: PfLDH activity inhibition – cell lysate, 3D7 strain, counter-screen for P. falciparum growth inhibition project (AID 2304).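 Note: 0% = vehicle and 100% = reference inhibitor.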 The note with it: P. falciparum 3D7 crude extract, LDH APAD/NBT absorbance; at 2 µM; stronger effect = higher value.
L-lactate dehydrogenase (Plasmodium falciparum (isolate CDC / Honduras)), sequence (Q27743 whole entry, looked up): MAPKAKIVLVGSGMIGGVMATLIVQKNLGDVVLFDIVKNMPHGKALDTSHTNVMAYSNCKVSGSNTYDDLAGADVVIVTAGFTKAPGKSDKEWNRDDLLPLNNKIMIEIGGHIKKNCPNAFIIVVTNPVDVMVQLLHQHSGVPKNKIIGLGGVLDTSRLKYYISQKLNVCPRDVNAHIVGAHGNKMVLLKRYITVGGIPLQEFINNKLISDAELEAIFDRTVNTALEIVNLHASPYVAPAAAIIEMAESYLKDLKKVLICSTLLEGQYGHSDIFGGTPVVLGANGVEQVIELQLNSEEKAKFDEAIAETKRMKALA
Experiment [4] can be described thus: inhibition of 3D7 malaria parasite growth – strain 3D7 (AID 2306).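 Note: 0% = DMSO wells and 100% = chloroquine plus artemisinin control wells.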 The following applies: P. falciparum 3D7 erythrocytic growth, LDH absorbance, 72 h; at 2 µM; stronger effect = higher value.
Experiment [5] addresses Calcium-dependent protein kinase 1 (Plasmodium falciparum (isolate 3D7)) (UniProt P62344). The experiment is described as follows: PfCDPK1 kinase inhibitors, biochemical, TCAMS library (AID 1159585; cut-off not given, nearly all actives have IC50 up to about 0.98 µM;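 note: inhibitors leave more ATP so luminescence rises with inhibition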). The note with it: recombinant PfCDPK1, Kinase-Glo ATP depletion luminescence. On the technique in general: In Kinase-Glo more light means more ATP remaining.
For experiment [6], the target named is Plasmodium falciparum protein kinase 6 (PK6, PF3D7_1337100) (UniProt Q8IDW1). The experiment is described as follows: PfPK6 kinase inhibitors, biochemical, TCAMS library (AID 1159586). The note with it: recombinant PfPK6, Kinase-Glo ATP depletion luminescence.
Plasmodium falciparum protein kinase 6 (PK6, PF3D7_1337100), sequence (Q8IDW1 1-305): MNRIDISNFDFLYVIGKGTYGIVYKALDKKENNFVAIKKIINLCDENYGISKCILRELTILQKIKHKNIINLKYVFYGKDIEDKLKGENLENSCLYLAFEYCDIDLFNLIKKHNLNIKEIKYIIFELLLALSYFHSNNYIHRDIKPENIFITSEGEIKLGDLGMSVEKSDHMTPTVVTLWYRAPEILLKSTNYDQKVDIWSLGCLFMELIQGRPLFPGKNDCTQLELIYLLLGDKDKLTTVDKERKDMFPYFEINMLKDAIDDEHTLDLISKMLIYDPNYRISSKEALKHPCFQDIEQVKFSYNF
The target of experiment [7] is Protein kinase 7 (PK7), Plasmodium falciparum 3D7 (PF3D7_0213400) (UniProt Q7YTF7). In words: inhibition of Plasmodium PK7 catalytic activity – biochemical, TCAMS antimalarial set, Kinase-Glo luminescence (AID 1159587). The note with it: recombinant PfPK7, Kinase-Glo ATP depletion luminescence.
Protein kinase 7 (PK7), Plasmodium falciparum 3D7 (PF3D7_0213400), sequence (Q7YTF7 1-343): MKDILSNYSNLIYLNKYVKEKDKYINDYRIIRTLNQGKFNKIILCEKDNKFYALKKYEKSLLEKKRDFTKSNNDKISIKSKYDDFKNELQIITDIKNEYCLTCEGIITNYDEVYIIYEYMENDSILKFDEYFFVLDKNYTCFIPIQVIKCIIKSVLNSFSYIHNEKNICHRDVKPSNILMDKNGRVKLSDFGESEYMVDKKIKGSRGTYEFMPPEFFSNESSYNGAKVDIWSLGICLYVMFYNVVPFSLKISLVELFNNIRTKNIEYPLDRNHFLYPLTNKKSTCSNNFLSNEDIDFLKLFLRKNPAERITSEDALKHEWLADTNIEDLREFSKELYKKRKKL
For experiment [8], the target named is Calcium-dependent protein kinase 4 (Plasmodium falciparum (isolate 3D7)) (UniProt Q8IBS5). The experiment is described as follows: PfCDPK4 kinase inhibitors, biochemical, TCAMS library (AID 1159588; cut-off not given, nearly all actives have IC50 up to about 0.91 µM). The note with it: recombinant PfCDPK4, Kinase-Glo ATP depletion luminescence.
Calcium-dependent protein kinase 4 (Plasmodium falciparum (isolate 3D7)), sequence (Q8IBS5 whole entry, looked up): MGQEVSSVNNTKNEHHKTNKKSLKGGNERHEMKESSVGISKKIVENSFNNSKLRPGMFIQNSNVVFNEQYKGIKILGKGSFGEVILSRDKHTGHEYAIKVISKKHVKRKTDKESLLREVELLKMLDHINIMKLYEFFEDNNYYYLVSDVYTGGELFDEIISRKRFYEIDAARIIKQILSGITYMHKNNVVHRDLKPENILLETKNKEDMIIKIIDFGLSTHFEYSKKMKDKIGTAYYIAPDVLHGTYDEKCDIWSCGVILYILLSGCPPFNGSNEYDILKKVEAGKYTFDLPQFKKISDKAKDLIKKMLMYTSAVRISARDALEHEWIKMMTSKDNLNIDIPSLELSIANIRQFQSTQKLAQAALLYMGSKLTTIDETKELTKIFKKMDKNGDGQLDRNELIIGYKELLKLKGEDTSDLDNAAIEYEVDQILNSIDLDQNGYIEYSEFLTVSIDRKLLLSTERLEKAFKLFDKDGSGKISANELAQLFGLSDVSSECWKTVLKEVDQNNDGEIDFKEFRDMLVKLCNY

Calcium-dependent protein kinase 1 (Plasmodium falciparum (isolate 3D7)), sequence (P62344 whole entry, looked up): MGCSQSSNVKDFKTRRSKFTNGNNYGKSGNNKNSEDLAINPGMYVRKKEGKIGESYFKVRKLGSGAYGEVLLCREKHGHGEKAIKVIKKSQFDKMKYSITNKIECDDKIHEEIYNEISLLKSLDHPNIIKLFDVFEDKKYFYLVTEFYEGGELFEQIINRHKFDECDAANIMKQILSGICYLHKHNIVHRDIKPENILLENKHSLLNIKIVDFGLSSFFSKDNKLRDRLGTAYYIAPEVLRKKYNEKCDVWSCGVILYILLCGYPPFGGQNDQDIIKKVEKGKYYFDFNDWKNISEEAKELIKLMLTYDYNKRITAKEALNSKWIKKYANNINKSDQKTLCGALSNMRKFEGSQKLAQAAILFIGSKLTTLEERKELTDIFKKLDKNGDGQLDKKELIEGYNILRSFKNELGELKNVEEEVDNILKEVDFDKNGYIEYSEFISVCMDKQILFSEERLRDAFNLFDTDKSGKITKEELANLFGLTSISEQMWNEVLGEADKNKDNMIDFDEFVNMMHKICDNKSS

Turning to `Cc1cnc(-c2cccc(C(=O)NC3CCC(CCN4CCc5ccc(C#N)cc5CC4)CC3)c2)[nH]1` (configuration not stated), the growth inhibition in experiment [1] was 69% (active); in experiment [4], 100% (active). Also, the inhibition was 23% in experiment [2] and 1% in experiment [3]. The outcome in experiment [5], in experiment [6], in experiment [7] and in experiment [8] was inactive.

Regarding `Cc1nnsc1C(=O)Nc1cccc(-c2ccc(-c3nc4ccc(F)cc4[nH]3)cc2)c1`, the growth inhibition in experiment [1] was 89% (active); in experiment [4], 100% (active). The inhibition is 51% (active) in experiment [2] and 4% in experiment [3]. The result in experiment [5], in experiment [6], in experiment [7] and in experiment [8] was inactive.

As for `Fc1ccc2nc(-c3ccc(-c4ccc(CN5CCCCC5)cc4)cc3)[nH]c2c1`, the growth inhibition in experiment [1] is 100% (active); in experiment [4], 98% (active). Also, the inhibition in experiment [2] was 31%; in experiment [3], -3%. Moreover, the outcome in experiment [5], in experiment [6], in experiment [7] and in experiment [8] was inactive.

On to `O=S(=O)(/C=C/c1ccccc1)N(Cc1ccc(-c2ccc(CNCCc3ccccc3)cc2)cc1)CC1CCCCN1` (configuration not stated), for which the growth inhibition in experiment [1] is 96% (active); in experiment [4], 100% (active). The inhibition in experiment [2] is 99% (active); in experiment [3] it was -2%. For the same compound, the outcome in experiment [5], in experiment [6], in experiment [7] and in experiment [8] was inactive.

For the compound `COc1ccc(CCNCC(O)c2cccc(Br)c2)c(Cl)c1OC` (configuration not stated), the results for the growth inhibition in experiment [1] and in experiment [4] were 70% (active) and 87% (active), respectively. Moreover, the inhibition in experiment [2] was 18%; in experiment [3], 0%. Moreover, the result in experiment [5], in experiment [6], in experiment [7] and in experiment [8] was inactive.

As for `Cc1nnsc1C(=O)Nc1cccc(-c2cccc(-c3nc4ccccc4[nH]3)c2)c1`, the growth inhibition is 34% in experiment [1] and 100% (active) in experiment [4]. In addition, the inhibition in experiment [2] was 14%; in experiment [3], 1%. The outcome in experiment [5], in experiment [6], in experiment [7] and in experiment [8] was inactive.

Turning to `O=C(Nc1ccc(Cl)c(C(F)(F)F)c1)N[C@H]1CCN(CCCCCNC(=O)[C@@H]2C[C@H]2c2ccc(Cl)c(Cl)c2)C1`, the values for the growth inhibition in experiment [1] and in experiment [4] were -2% and 94% (active), respectively. In addition, the inhibition in experiment [2] was 39%; in experiment [3], 0%. Moreover, the outcome in experiment [5], in experiment [6], in experiment [7] and in experiment [8] was inactive.

As for `CC(C)C[C@H](NC(=O)c1cc2ccccc2s1)C(=O)N[C@H]1CCN(Cc2ccc(I)c(OCCN3CCCC3)c2)C1`, the figures for the growth inhibition in experiment [1] and in experiment [4] were 88% (active) and 92% (active), respectively. Further, the inhibition in experiment [2] was 3%; in experiment [3] it was -1%. Besides, the result in experiment [5], in experiment [6], in experiment [7] and in experiment [8] was inactive.

Turning to `O=C(Nc1cccc(-c2cccc(-c3nc4ccccc4[nH]3)c2)c1)c1cccnc1`, the growth inhibition in experiment [1] was 14%; in experiment [4], 95% (active). Moreover, the inhibition in experiment [2] was 12%; in experiment [3], -3%. For the same compound, the outcome in experiment [5], in experiment [6], in experiment [7] and in experiment [8] was inactive.

Take `Cc1cc(N(C)C2CCN(C)C2)nc(Nc2ccccc2Cl)n1` (configuration not stated): the growth inhibition in experiment [1] was 84% (active); in experiment [4], 100% (active). Also, the inhibition is 1% in experiment [2] and -1% in experiment [3]. For the same compound, the result in experiment [5], in experiment [6], in experiment [7] and in experiment [8] was inactive.

Take `CN1CCN(CCCN(Cc2cccc(-c3ccc(CNCCc4ccccc4)cc3)c2)C(=O)Nc2ccccc2)CC1`: the growth inhibition in experiment [1] was 91% (active); in experiment [4] it was 100% (active). For the same compound, the values for the inhibition in experiment [2] and in experiment [3] were 61% (active) and 3%, respectively. In addition, the outcome in experiment [5], in experiment [6], in experiment [7] and in experiment [8] was inactive.

For the compound `Cc1cc(NC(=O)c2cccs2)ccc1OC1CCN(Cc2ccc(C#N)cc2)C1` (configuration not stated), the growth inhibition is 61% (active) in experiment [1] and 82% (active) in experiment [4]. In addition, the inhibition in experiment [2] was 13%; in experiment [3] it was -2%. Besides, the result in experiment [5], in experiment [6], in experiment [7] and in experiment [8] was inactive.

As for `FC(F)(F)c1ccc(CSc2ccc3nnc(-c4ccccn4)n3n2)cc1`, the figures for the growth inhibition in experiment [1] and in experiment [4] were 54% (active) and 95% (active), respectively. For the same compound, the figures for the inhibition in experiment [2] and in experiment [3] were -2% and -1%, respectively. In addition, the result in experiment [5], in experiment [6], in experiment [7] and in experiment [8] was inactive.

Turning to `Cn1c(NCc2cc(F)cc3c2OCOC3)nc2cc(Nc3ccnc(Nc4cccc(CS(C)(=O)=O)c4)n3)ccc21`, the growth inhibition is 100% (active) in experiment [1] and 102% (active) in experiment [4]. For the same compound, the inhibition in experiment [2] is -14%; in experiment [3], -1%. For the same compound, the result in experiment [5], in experiment [6], in experiment [7] and in experiment [8] was inactive.

With `O=C(NCCN1CCCCC1)N1CCCN(c2ncnc3cc(-c4ccccc4)sc23)CC1`, the growth inhibition is 80% (active) in experiment [1] and 89% (active) in experiment [4]. Moreover, the inhibition in experiment [2] is 2%; in experiment [3] it was -1%. Besides, the outcome in experiment [5], in experiment [6], in experiment [7] and in experiment [8] was inactive.

As to `CCOc1ccc2c(NN=Cc3cccc([N+](=O)[O-])c3)cc(C)nc2c1`, the growth inhibition in experiment [1] was 97% (active); in experiment [4], 100% (active). Moreover, the inhibition in experiment [2] was 4%; in experiment [3], 3%. The result in experiment [5], in experiment [6], in experiment [7] and in experiment [8] was inactive.

Consider `CCOCc1cn(CC(=O)c2ccc(-c3ccccc3)cc2)c(C)nc1=N`, for which the growth inhibition is 72% (active) in experiment [1] and 93% (active) in experiment [4]. The inhibition in experiment [2] was 13%; in experiment [3] it was 5%. Moreover, the outcome in experiment [5], in experiment [6], in experiment [7] and in experiment [8] was inactive.

As to `CCCN(CCC)C(=O)c1cc(-c2cccc(C)c2)nc2ccccc12`, the growth inhibition in experiment [1] is 59% (active); in experiment [4] it was 86% (active). In addition, the figures for the inhibition in experiment [2] and in experiment [3] were 17% and -6%, respectively. Further, the result in experiment [5], in experiment [6], in experiment [7] and in experiment [8] was inactive.

In the case of `Cc1cc(C(=O)Nc2ccc3c(c2)CCN3C2CCN(Cc3ccc4nsnc4c3)C2)no1` (configuration not stated), the growth inhibition in experiment [1] was 94% (active); in experiment [4], 90% (active). For the same compound, the inhibition in experiment [2] and in experiment [3] was -1% each time. Besides, the result in experiment [5], in experiment [6], in experiment [7] and in experiment [8] was inactive.

In general, inhibition refers to the drop in the measured response relative to a control, in per cent.
